Composite z-score and z-score data for four compounds are collected here from PubChem BioAssay.

In test [1] the test system is Plasmodium falciparum Sir2 (PF13_0152, Sir2A). The test is described as follows: pfSir2 binders on small-molecule microarrays, primary screen, biochemical, small-molecule microarray, 635 nm fluorescence (AID 1098).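 Also: score merges spot fluorescence intensity with its signal-to-noise ratio.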 Particulars: small-molecule microarray binding, fluorescence 635 nm; higher = more signal.
Test [2] is described as follows: small-molecule microarray binders of probe aDKK1, primary screen, biochemical, biotinylated probe, 635/667 nm fluorescence (AID 1099).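 Also: score merges 667nm spot fluorescence with signal to noise across triplicate slides.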 Particulars: higher = more signal.
The nature of test [3]: small-molecule microarray binders of probe aCHRDL2, primary screen, biochemical, biotinylated probe, 635/667 nm fluorescence (AID 1100). Particulars: higher = more signal.
Test [4] can be described thus: splicing luciferase reporter signal modulators, primary screen, spliceosome inhibition project, cell-based, HEK293, splice +/- reporter (AID 1101).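 Also: HEK293 cells carrying a splicing-competent luciferase reporter gene; test concentration not given here.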 Particulars: luminescence, 24 h, higher = more signal, called active from +8 up or from −8 down.
The target in test [5] is Fibroblast growth factor 10 (Homo sapiens) (UniProt O15520). The test is described as follows: FGF10 binders on small-molecule microarrays, primary screen, biochemical, small-molecule microarray, 635 nm fluorescence (AID 1102). The settings on record: FGF10 binding, fluorescence 635 nm, higher = more signal.
Fibroblast growth factor 10 (Homo sapiens), sequence (O15520 whole entry, looked up): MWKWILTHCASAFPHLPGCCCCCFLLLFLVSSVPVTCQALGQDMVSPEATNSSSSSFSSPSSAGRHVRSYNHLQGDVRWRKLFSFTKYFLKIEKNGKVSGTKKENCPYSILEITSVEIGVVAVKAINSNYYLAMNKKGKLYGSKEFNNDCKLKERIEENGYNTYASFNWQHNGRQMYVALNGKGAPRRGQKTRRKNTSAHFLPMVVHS
Test [6] deals with glycogen synthase kinase-3 (GSK3A per assay name; protocol says GSK3B). The test is described as follows: GSK3 binders on small-molecule microarrays, primary screen, biochemical, small-molecule microarray, 635 nm fluorescence, GSK3A (AID 1103). Also: the record names both GSK3A and GSK3B. Particulars: small-molecule microarray binding, fluorescence 635 nm; higher = more signal.
Test [7] has as its target Epidermal growth factor receptor (Homo sapiens) (UniProt P00533). The test can be described thus: EGFR binders on small-molecule microarrays, primary screen, biochemical, small-molecule microarray, 635 nm fluorescence (AID 1104).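 Also: score merges 667 nm emission intensity with spot signal to noise over triplicate slides.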 The settings on record: EGFR binding, higher = more signal.
Test [8] addresses Follistatin-related protein 3 (Homo sapiens) (UniProt O95633). The test is described as follows: FSTL3 binders on small-molecule microarrays, primary screen, biochemical, small-molecule microarray, 635 nm fluorescence (AID 1105).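 Also: score merges emission near 667 nm and signal to noise per printed spot across three slides.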 The settings on record: FSTL3 binding, higher = more signal.
The target of test [9] is Dickkopf-related protein 1 (Homo sapiens) (UniProt O94907). The test is described as follows: DKK1 binders on small-molecule microarrays, primary screen, biochemical, small-molecule microarray, 635 nm fluorescence scan (AID 1106).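 Also: score merges emission near 667 nm with signal to noise over three replicate slides.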 Particulars: DKK1 binding, higher = more signal.
Dickkopf-related protein 1 (Homo sapiens), sequence (O94907 whole entry, looked up): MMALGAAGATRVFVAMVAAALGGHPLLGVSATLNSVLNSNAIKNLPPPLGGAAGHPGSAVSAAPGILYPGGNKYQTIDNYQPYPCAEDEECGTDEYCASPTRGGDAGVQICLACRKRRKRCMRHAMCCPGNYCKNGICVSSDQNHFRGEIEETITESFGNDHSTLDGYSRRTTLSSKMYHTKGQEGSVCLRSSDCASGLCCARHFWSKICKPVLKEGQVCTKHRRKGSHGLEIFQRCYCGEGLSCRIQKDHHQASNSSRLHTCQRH
Test [10] deals with Inhibin beta A chain (activin A). The test can be described thus: INHBA (activin A) binders on microarrays, primary screen, biochemical, small-molecule microarray, 635 nm fluorescence scan (AID 1107).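 Also: mouse activin A protein probed at 4.33 µg/mL on printed slides; score merges bound-protein fluorescence near 667 nm with spot signal-to-noise.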 Particulars: small-molecule microarray binding, higher = more signal.
In test [11] the test system is Human papillomavirus type 1a protein E7 (residues 44-93). The test is described as follows: HPV1a E7 fragment binders on microarrays, primary screen, biochemical, small-molecule microarray, residues 44-93, 635 nm fluorescence (AID 1108).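 Also: E7 fragment applied at 1 µg/mL in TBST for 1 h at 4 C; score combines spot fluorescence with its signal to noise ratio.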 The settings on record: small-molecule microarray binding, fluorescence 635 nm; higher = more signal.
Test [12] can be described thus: modulators of HCV replicon luciferase signal, primary screen, HCV replication inhibitor project, Huh7 cells, luciferase reporter (AID 1109).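 Also: huh7 hepatoma cells harbouring a luciferase neomycin HCV replicon reporter; luciferase luminescence as measure of HCV replicon replication; test concentration not given here.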 The settings on record: 48 h, higher = more signal. (In antiviral work, replicon cells carry a viral genome segment that copies itself.)
In test [13] the target is Left-right determination factor 2 (Homo sapiens) (UniProt O00292). The test is described as follows: LEFTY2 binders on small-molecule microarrays, primary screen, biochemical, small-molecule microarray, 635 nm fluorescence scan (AID 1110). The settings on record: LEFTY2 binding, higher = more signal.
Left-right determination factor 2 (Homo sapiens), sequence (O00292 whole entry, looked up): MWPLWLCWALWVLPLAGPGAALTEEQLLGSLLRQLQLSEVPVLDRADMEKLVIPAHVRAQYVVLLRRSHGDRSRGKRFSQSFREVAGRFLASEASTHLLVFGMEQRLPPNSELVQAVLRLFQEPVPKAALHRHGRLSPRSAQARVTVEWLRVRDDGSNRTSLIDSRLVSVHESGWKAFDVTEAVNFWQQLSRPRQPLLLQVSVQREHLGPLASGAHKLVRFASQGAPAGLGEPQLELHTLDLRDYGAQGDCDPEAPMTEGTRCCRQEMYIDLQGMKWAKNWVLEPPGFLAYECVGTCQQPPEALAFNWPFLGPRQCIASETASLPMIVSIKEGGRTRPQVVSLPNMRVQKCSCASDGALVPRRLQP
Test [14] concerns the target Calmodulin-1 (Homo sapiens) (UniProt P0DP23). The test is described as follows: CALM1 binders on microarrays, EGTA buffer, profiling panel, biochemical, small-molecule microarray, Cy5-labelled CALM1 (AID 1111).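 Also: labelled calmodulin applied in Tris saline Tween buffer holding calcium plus EGTA and DTT.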 The settings on record: Cy5-CALM1 binding fluorescence, higher = more signal.
For test [15] the target is unchanged. The test is described as follows: calcium-bound CALM1 binders on microarrays, profiling panel, artefact control for SMM control-protein annotation, biochemical, small-molecule microarray, Cy5-labelled CALM1, plus calcium (AID 1112).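 Also: score merges spot fluorescence with signal to noise from triplicate slides.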 The settings on record: Cy5-CALM1 binding fluorescence, higher = more signal.
The nature of test [16]: small-molecule microarray binders of probe aWnt5a, primary screen, biochemical, biotinylated probe, 635/667 nm fluorescence (AID 1113).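 Also: score merges 667 nm fluorescence intensity with signal-to-noise per printed feature.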 The settings on record: higher = more signal.
A short description of test [17]: small-molecule microarray binders of probe aShh, primary screen, biochemical, biotinylated probe, 635/667 nm fluorescence (AID 1114).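 Also: probe is biotin-labelled aShh protein from a stem cell growth factor screen; measures binding of labelled protein to compounds printed on the slide; score merges feature fluorescence at 667 nm with signal-to-noise.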 The settings on record: higher = more signal.
The nature of test [18]: small-molecule microarray binders of probe aNog, primary screen, biochemical, biotinylated probe, 635/667 nm fluorescence (AID 1115).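 Also: probe is biotinylated aNog protein used at 0.15 µg/mL for 1 h at 4 C; z-score combines 667 nm fluorescence of each spot with its signal to noise.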 The settings on record: higher = more signal.
For test [19], the target named is Torsin-1A-interacting protein 1 (Homo sapiens) (UniProt Q5JTV8). The test can be described thus: LAP1 binders from COS7 cell lysate, primary screen, small-molecule microarray, 635/667 nm fluorescence (AID 1116). Particulars: COS7-hLAP1 lysate binding, 635 nm fluorescence, higher = more signal.
Torsin-1A-interacting protein 1 (Homo sapiens), sequence (Q5JTV8 whole entry, looked up): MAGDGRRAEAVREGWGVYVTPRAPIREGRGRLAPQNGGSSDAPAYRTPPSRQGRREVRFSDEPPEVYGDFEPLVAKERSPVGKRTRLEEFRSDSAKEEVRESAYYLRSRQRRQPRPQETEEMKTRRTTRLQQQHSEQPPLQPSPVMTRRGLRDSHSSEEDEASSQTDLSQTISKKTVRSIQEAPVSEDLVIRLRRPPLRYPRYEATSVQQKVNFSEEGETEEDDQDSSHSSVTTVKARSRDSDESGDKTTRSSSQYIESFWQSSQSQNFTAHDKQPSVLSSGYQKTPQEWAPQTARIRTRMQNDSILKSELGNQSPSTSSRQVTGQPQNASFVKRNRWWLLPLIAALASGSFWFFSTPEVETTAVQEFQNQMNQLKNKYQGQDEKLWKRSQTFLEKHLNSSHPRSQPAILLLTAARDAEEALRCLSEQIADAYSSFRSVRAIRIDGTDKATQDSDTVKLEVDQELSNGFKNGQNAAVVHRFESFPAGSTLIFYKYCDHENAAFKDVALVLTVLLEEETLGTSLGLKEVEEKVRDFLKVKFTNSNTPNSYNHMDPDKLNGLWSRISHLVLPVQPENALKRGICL
In test [20] the target is Alpha-bungarotoxin (Bungarus multicinctus) (UniProt P60615). The test can be described thus: alpha-bungarotoxin binders on microarray, profiling panel, artefact control for SMM control protein annotation, biochemical, small-molecule microarray, Alexa647 label, 635/667 nm fluorescence (AID 1117). The settings on record: alpha-BTX-A647 binding fluorescence, higher = more signal.
Alpha-bungarotoxin (Bungarus multicinctus), sequence (P60615 whole entry, looked up): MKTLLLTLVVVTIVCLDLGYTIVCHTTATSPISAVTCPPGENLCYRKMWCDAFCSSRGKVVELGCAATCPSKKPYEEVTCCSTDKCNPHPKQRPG

Values joined by “and” are separate entries in the source; they are usually repeats but may differ in a detail not shown here. Identical values can stand only once. Active and inactive are the calls of the source.

Follistatin-related protein 3 (Homo sapiens), sequence (O95633 whole entry, looked up): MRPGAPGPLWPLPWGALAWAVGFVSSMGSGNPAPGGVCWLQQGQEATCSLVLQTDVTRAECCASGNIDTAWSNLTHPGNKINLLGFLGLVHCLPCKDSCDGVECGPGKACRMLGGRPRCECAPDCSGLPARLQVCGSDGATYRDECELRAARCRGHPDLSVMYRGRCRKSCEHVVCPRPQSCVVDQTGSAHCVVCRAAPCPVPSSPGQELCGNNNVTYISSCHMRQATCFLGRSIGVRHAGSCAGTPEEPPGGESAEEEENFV
Epidermal growth factor receptor (Homo sapiens), sequence (P00533 whole entry, looked up): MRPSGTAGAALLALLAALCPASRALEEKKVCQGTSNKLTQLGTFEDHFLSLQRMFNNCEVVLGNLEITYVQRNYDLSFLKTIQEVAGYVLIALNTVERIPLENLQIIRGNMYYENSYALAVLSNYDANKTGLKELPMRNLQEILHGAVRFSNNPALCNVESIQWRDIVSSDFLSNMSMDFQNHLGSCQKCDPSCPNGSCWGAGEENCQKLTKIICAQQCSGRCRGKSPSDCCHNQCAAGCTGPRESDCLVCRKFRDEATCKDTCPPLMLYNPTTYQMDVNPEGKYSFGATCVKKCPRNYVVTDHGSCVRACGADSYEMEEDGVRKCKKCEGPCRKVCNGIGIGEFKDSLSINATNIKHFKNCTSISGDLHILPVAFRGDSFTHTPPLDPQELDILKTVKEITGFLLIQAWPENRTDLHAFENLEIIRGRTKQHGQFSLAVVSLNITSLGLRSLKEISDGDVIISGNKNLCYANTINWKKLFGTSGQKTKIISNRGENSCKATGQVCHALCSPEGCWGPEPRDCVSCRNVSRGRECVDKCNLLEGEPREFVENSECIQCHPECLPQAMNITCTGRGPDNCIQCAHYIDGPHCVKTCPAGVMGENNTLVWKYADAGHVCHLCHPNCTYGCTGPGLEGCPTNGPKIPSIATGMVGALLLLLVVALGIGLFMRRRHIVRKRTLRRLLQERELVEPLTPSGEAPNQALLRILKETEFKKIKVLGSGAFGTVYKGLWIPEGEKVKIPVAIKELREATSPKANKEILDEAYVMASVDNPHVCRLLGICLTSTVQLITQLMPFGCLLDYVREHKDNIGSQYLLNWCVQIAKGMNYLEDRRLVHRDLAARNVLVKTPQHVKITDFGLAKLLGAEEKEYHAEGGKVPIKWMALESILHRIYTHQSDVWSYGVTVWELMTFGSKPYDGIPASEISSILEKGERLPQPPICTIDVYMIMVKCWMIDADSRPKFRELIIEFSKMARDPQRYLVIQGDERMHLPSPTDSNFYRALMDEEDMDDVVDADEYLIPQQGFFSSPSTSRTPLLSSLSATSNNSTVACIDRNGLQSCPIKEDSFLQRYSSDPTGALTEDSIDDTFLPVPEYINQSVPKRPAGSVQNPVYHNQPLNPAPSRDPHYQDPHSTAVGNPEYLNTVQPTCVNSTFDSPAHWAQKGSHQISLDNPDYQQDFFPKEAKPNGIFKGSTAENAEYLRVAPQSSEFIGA

With `C=C[C@@H](C)[C@@H](O)c1ccc(O)c2ccccc12`, the composite z-score in test [1] is 1.02 and -0.0966; in test [2], -0.419 and -0.315; in [3], 0.238 and 0.216; in [5], -0.665 and -0.654; in test [6] it was -1.52 and -0.746; in test [7] it was -0.815 and -1.04. Also, the composite z-score in test [8] was -0.961 and -0.644; in test [9], -0.598 and 0.088; in [10], 0.936 and 0.89; in test [11] it was -0.719 and -0.288; in test [13], -1.21 and -0.861; in test [14] it was -0.878 and -0.992. In addition, the composite z-score was -0.36 and -0.903 in [15]; -0.146 and -0.236 in test [16]; 0.23 and -0.214 in test [17]; -0.337 and -0.411 in test [18]; -0.802 and 0.0066 in [19]; -1.29 and 1.65 in test [20]. For the same compound, the z-score in test [4] is 0.591 (inactive) and -0.814 (inactive); in [12], -1.55 and -2.15.
As for `C=CCN(CCCCC)C(=O)C(c1cccs1)N(C(=O)/C=C\C(=O)O)c1ccc(CCO)cc1` (stereo not given), the composite z-score in test [1] is 0.274 and 0.158; in test [2] it was -0.273 and -0.247; in [3] it was 0.748 and 0.789; in test [5], -1.8 and -1.08; in test [6], -1.01 and -0.785; in test [7] it was -1.79 and -1.62. Besides, the composite z-score was -1.87 and -1.55 in test [8]; -2.83 and -1.55 in test [9]; -2.66 and -1.26 in test [10]; 0.0979 and -0.457 in test [11]; -3.06 and -2.73 in [13]; -0.783 and -0.531 in [14]. Also, the composite z-score in [15] is 0.0708 and 0.542; in test [16] it was -0.284 and -0.211; in test [17], 0.289 and -0.154; in test [18], -0.23 and -0.241; in [19], -0.755 and -0.0484; in [20], -0.89 and -0.874. Further, the z-score is 0.748 (inactive) and 0.709 (inactive) in test [4]; -0.779 and -0.741 in [12].
Consider `C=CCN(C(=O)C(c1cccs1)N(C(=O)/C=C\C(=O)O)c1c(Cl)cccc1CO)c1ccc(OC)cc1` (stereo not given), for which the composite z-score in test [1] is 1.67 and 0.504; in [2] it was 0.218 and 1.01; in test [3], 1.24 and 1.27; in test [5], -1.5 and -1.19; in test [6], -0.625 and -0.907; in test [7] it was -2.29 and -1.02. The composite z-score in [8] is -2.23 and -1.78; in test [9] it was -4.06 and -2.06; in test [10] it was -0.828 and -0.09; in test [11], -0.523 and -0.539; in [13], -2.96 and -1.51; in test [14], -0.0794 and -0.107. The composite z-score is 1.06 and 0.804 in test [15]; -0.285 and -0.096 in test [16]; -0.0011 and 0.173 in test [17]; 0.709 and -0.0216 in [18]; 1.81 and -0.188 in [19]; -1.73 and -0.053 in test [20]. In addition, the z-score is -1.13 (inactive) and -0.482 (inactive) in [4]; -0.16 and -0.604 in [12].
In the case of `CO[C@H]1COC(=O)[C@H](C)NC(=O)CC=C[C@@H](C)[C@H](OC)COC(=O)CC=C[C@@H]1C`, the composite z-score was 0.523 in test [1]; -0.785 in test [2]; -1.62 in [3]; 0.504 in test [5]; 1.04 in test [6]; 1.49 in test [7]. In addition, the composite z-score in [8] was 1.45; in [9] it was 1.62; in test [10] it was 1.68; in test [11], -1.05; in test [13], 0.955; in test [14], -0.884. Further, the composite z-score is -0.822 in test [15]; -0.0944 in [16]; -0.0337 in test [17]; -0.198 in test [18]; 0.169 in [19]; -0.0006 in test [20]. The z-score was 0.506 (inactive) in [4] and -0.885 in test [12].
